Laboratory results: PubChem BioAssay
The source made the active and inactive calls.

Legend:
[1] = test system: Plasmodium falciparum Sir2 (PF13_0152, Sir2A); test: Plasmodium falciparum Sir2A binding compounds – biochemical, small-molecule microarray, 635 nm fluorescence, primary screen (AID 1098); conditions: fluorescence 635 nm, higher = more signal;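 also: score merges spot fluorescence intensity with its signal-to-noise ratio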
[2] = probe aDKK1 binding to arrayed compounds – biochemical, biotinylated probe, 635/667 nm fluorescence, primary screen (AID 1099); conditions: small-molecule microarray, higher = more signal;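 also: score merges 667nm spot fluorescence with signal to noise across triplicate slides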
[3] = probe aCHRDL2 binding to arrayed compounds – biochemical, biotinylated probe, 635/667 nm fluorescence, primary screen (AID 1100); conditions: small-molecule microarray, higher = more signal
[4] = change in splice reporter luminescence, either direction, cell-based, HEK293, spliceosome inhibition project, primary screen (AID 1101); conditions: HEK293 splicing luciferase reporter, 24 h, higher = more signal, called active from +8 up or from −8 down;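 also: HEK293 cells carrying a splicing-competent luciferase reporter gene; test concentration not given here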
[5] = molecular target: Fibroblast growth factor 10 (Homo sapiens) (UniProt O15520); test: compounds binding fibroblast growth factor 10 – biochemical, small-molecule microarray, 635 nm fluorescence, primary screen (AID 1102); conditions: FGF10 binding, fluorescence 635 nm, higher = more signal
Fibroblast growth factor 10 (Homo sapiens), sequence (O15520 whole entry, looked up): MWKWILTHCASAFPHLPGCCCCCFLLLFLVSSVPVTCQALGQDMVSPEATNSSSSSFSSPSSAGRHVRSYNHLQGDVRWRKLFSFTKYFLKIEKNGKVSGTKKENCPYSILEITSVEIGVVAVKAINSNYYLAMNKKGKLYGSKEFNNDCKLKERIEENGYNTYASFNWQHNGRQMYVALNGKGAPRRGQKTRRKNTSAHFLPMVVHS

[6] = test system: glycogen synthase kinase-3 (GSK3A per assay name; protocol says GSK3B); test: compounds binding glycogen synthase kinase-3 – biochemical, small-molecule microarray, 635 nm fluorescence, GSK3A, primary screen (AID 1103); conditions: fluorescence 635 nm, higher = more signal; also: the record names both GSK3A and GSK3B
[7] = molecular target: Epidermal growth factor receptor (Homo sapiens) (UniProt P00533); test: compounds binding epidermal growth factor receptor – biochemical, small-molecule microarray, 635 nm fluorescence, primary screen (AID 1104); conditions: EGFR binding, higher = more signal;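 also: score merges 667 nm emission intensity with spot signal to noise over triplicate slides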
Epidermal growth factor receptor (Homo sapiens), sequence (P00533 whole entry, looked up): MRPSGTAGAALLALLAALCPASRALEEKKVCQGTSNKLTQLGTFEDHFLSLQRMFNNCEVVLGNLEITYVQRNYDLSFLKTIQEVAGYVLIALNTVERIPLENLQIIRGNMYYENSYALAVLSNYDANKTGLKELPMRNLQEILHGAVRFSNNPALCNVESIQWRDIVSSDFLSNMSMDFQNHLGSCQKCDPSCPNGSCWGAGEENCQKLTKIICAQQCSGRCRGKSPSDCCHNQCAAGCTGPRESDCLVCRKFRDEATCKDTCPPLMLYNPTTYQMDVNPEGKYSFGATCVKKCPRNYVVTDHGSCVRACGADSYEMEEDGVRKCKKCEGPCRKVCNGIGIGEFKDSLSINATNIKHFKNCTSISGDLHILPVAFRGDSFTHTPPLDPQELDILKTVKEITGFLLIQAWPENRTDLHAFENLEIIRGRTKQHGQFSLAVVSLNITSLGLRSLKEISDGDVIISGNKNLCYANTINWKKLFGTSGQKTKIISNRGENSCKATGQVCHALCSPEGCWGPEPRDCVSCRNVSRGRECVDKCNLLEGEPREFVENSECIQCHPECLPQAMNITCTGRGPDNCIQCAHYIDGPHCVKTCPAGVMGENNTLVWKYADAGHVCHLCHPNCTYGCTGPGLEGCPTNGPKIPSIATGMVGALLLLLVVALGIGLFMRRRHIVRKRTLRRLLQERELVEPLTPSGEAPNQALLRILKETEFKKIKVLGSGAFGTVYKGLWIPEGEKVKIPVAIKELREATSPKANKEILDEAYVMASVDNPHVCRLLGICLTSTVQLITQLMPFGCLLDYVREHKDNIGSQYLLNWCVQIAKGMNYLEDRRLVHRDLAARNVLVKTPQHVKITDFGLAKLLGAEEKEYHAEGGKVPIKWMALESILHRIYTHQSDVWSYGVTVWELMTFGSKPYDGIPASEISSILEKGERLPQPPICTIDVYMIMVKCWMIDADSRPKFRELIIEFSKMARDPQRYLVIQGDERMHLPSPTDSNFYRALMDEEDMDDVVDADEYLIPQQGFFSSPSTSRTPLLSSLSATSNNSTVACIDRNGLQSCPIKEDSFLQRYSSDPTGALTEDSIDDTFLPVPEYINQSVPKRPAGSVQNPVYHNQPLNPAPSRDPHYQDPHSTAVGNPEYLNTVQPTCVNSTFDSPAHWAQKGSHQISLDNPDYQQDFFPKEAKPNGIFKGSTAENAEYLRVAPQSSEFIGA

[8] = molecular target: Follistatin-related protein 3 (Homo sapiens) (UniProt O95633); test: compounds binding follistatin-related protein 3 – biochemical, small-molecule microarray, 635 nm fluorescence, primary screen (AID 1105); conditions: FSTL3 binding, higher = more signal;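 also: score merges emission near 667 nm and signal to noise per printed spot across three slides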
Follistatin-related protein 3 (Homo sapiens), sequence (O95633 whole entry, looked up): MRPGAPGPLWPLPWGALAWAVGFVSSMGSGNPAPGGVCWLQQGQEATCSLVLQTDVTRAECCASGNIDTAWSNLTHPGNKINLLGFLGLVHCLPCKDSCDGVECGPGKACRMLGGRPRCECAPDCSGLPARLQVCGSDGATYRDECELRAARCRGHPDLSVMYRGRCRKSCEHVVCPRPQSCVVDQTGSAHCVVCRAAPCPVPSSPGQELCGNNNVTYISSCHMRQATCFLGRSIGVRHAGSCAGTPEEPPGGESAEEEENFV

[9] = molecular target: Dickkopf-related protein 1 (Homo sapiens) (UniProt O94907); test: small molecules binding DKK1 protein – biochemical, small-molecule microarray, 635 nm fluorescence scan, primary screen (AID 1106); conditions: higher = more signal;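 also: score merges emission near 667 nm with signal to noise over three replicate slides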
Dickkopf-related protein 1 (Homo sapiens), sequence (O94907 whole entry, looked up): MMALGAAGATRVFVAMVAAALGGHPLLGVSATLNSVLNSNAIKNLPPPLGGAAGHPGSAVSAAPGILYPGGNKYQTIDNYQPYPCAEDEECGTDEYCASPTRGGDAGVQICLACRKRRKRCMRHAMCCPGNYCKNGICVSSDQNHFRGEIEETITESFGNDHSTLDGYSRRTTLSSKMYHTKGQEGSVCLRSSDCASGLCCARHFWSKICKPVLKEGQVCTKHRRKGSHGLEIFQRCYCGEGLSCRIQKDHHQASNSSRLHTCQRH

[10] = test system: Inhibin beta A chain (activin A); test: small molecules binding activin A – biochemical, small-molecule microarray, 635 nm fluorescence scan, primary screen (AID 1107); conditions: INHBA, higher = more signal;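 also: mouse activin A protein probed at 4.33 µg/mL on printed slides; score merges bound-protein fluorescence near 667 nm with spot signal-to-noise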
[11] = test system: Human papillomavirus type 1a protein E7 (residues 44-93); test: small molecules binding HPV E7 44-93 – biochemical, small-molecule microarray, residues 44-93, 635 nm fluorescence, primary screen (AID 1108); conditions: fluorescence 635 nm, higher = more signal;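 also: E7 fragment applied at 1 µg/mL in TBST for 1 h at 4 C; score combines spot fluorescence with its signal to noise ratio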
[12] = hepatitis C replication reporter changes, two-sided – Huh7 cells, luciferase reporter, HCV replication inhibitor project, primary screen (AID 1109); conditions: Huh7 HCV replicon luciferase reporter, 48 h; higher = more signal;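 also: huh7 hepatoma cells harbouring a luciferase neomycin HCV replicon reporter; luciferase luminescence as measure of HCV replicon replication; test concentration not given here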
[13] = molecular target: Left-right determination factor 2 (Homo sapiens) (UniProt O00292); test: small molecules binding LEFTY2 protein – biochemical, small-molecule microarray, 635 nm fluorescence scan, primary screen (AID 1110); conditions: higher = more signal
Left-right determination factor 2 (Homo sapiens), sequence (O00292 whole entry, looked up): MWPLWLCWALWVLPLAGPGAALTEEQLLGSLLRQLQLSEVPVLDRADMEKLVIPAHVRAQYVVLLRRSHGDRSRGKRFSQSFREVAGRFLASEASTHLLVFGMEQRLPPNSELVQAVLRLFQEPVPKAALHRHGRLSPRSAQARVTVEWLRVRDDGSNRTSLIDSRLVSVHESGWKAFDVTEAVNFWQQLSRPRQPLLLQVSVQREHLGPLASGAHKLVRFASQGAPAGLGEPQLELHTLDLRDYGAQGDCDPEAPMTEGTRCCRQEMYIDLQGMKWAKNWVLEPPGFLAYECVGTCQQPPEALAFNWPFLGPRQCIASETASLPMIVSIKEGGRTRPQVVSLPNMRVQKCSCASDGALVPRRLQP

[14] = molecular target: Calmodulin-1 (Homo sapiens) (UniProt P0DP23); test: small molecules binding calmodulin-1 with EGTA – biochemical, small-molecule microarray, Cy5-labelled CALM1, profiling panel (AID 1111); conditions: Cy5-CALM1 binding fluorescence, higher = more signal;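 also: labelled calmodulin applied in Tris saline Tween buffer holding calcium plus EGTA and DTT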
[15] = molecular target: Calmodulin-1 (Homo sapiens) (UniProt P0DP23); test: small molecules binding Ca-loaded calmodulin-1 – biochemical, small-molecule microarray, Cy5-labelled CALM1, plus calcium, artefact control for SMM control-protein annotation, profiling panel (AID 1112); conditions: Cy5-CALM1 binding fluorescence, higher = more signal;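 also: score merges spot fluorescence with signal to noise from triplicate slides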
[16] = probe aWnt5a binding to arrayed compounds – biochemical, biotinylated probe, 635/667 nm fluorescence, primary screen (AID 1113); conditions: small-molecule microarray, higher = more signal;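 also: score merges 667 nm fluorescence intensity with signal-to-noise per printed feature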
[17] = probe aShh binding to arrayed compounds – biochemical, biotinylated probe, 635/667 nm fluorescence, primary screen (AID 1114); conditions: small-molecule microarray, higher = more signal;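 also: probe is biotin-labelled aShh protein from a stem cell growth factor screen; measures binding of labelled protein to compounds printed on the slide; score merges feature fluorescence at 667 nm with signal-to-noise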
[18] = probe aNog binding to arrayed compounds – biochemical, biotinylated probe, 635/667 nm fluorescence, primary screen (AID 1115); conditions: small-molecule microarray, higher = more signal;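 also: probe is biotinylated aNog protein used at 0.15 µg/mL for 1 h at 4 C; z-score combines 667 nm fluorescence of each spot with its signal to noise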
[19] = molecular target: Torsin-1A-interacting protein 1 (Homo sapiens) (UniProt Q5JTV8); test: compound microarray binding of lysate hLAP1 – cell lysate, small-molecule microarray, COS7 lysate, 635/667 nm fluorescence, primary screen (AID 1116); conditions: 635 nm fluorescence, higher = more signal
Torsin-1A-interacting protein 1 (Homo sapiens), sequence (Q5JTV8 whole entry, looked up): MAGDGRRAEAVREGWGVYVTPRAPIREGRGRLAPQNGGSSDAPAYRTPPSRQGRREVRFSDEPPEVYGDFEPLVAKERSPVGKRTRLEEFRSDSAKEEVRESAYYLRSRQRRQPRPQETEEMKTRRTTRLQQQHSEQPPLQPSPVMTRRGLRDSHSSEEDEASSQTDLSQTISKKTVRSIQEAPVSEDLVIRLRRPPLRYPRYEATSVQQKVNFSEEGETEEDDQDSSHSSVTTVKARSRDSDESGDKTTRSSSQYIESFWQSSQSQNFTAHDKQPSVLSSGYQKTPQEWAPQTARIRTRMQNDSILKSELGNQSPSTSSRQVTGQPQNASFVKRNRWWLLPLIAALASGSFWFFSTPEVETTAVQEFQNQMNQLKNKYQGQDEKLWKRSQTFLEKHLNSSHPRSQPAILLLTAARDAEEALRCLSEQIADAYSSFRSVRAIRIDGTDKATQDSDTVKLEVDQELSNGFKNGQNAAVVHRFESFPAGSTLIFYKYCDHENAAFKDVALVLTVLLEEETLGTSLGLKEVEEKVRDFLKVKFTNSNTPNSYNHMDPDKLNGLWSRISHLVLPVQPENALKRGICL

[20] = molecular target: Alpha-bungarotoxin (Bungarus multicinctus) (UniProt P60615); test: compounds binding labelled alpha-BTX control protein – biochemical, small-molecule microarray, Alexa647 label, 635/667 nm fluorescence, artefact control for SMM control protein annotation, profiling panel (AID 1117); conditions: alpha-BTX-A647 binding fluorescence, higher = more signal
Alpha-bungarotoxin (Bungarus multicinctus), sequence (P60615 whole entry, looked up): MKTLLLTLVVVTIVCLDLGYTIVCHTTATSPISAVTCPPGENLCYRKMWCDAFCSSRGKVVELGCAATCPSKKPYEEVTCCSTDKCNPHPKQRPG

Row | SMILES | composite z-score [1] | composite z-score [2] | composite z-score [3] | z-score [4] | composite z-score [5] | composite z-score [6] | composite z-score [7] | composite z-score [8] | composite z-score [9] | composite z-score [10] | composite z-score [11] | z-score [12] | composite z-score [13] | composite z-score [14] | composite z-score [15] | composite z-score [16] | composite z-score [17] | composite z-score [18] | composite z-score [19] | composite z-score [20]
1 | COC(=O)[C@@]1(Cc2ccccc2)N=C(c2ccc(OCCCO)cc2)O[C@H]1c1ccccc1N=[N+]=[N-] | 1.38 | 0.0861 | 0.657 | -0.384 (inactive) | 0.883 | 0.887 | -0.003 | 0.848 | 0.425 | 1.23 | 1.33 | -0.749 | 0.241 | -0.203 | -1.07 | -0.0405 | 0.297 | 0.781 | 2.83 | 0.778
2 | CC(C)CNC(=O)[C@@H]1c2ccccc2C(=O)N(Cc2cc(C(F)(F)F)cc(C(F)(F)F)c2)[C@H]1c1ccc(CO)cc1 | -0.46 | 0.416 | 0.822 | -0.827 (inactive) | -0.633 | -1.32 | -0.88 | -0.736 | -0.439 | -0.575 | -0.337 | -0.195 | -0.488 | -0.128 | 0.401 | 0.0437 | -0.155 | -0.247 | -0.0708 | -0.141
3 | CCOC(=O)[C@H]1C[C@H]2O[C@@]23C[C@H]1C(=O)N1CCCC1[C@@H]3O[Si](C)(C)C(C)(C)C (stereo not given in full) | -0.169 | -0.199 | -0.528 | 0.376 (inactive) | 0.476 | -0.445 | -0.694 | -0.198 | 0.0691 | 0.198 | -0.917 | -0.633 | -0.0688 | -0.821 | -0.392 | -0.184 | -0.138 | -0.202 | -0.132 | -0.789
4 | COC(=O)[C@@]1(Cc2ccccc2)[C@H]2c3cc(C(=O)N4CCCC4)n(C)c3C[C@H]2CN1C(=O)c1ccccc1 | 0.762 | 1.23 | 0.892 | -1.91 (inactive) | -0.175 | 0.237 | -0.141 | 0.803 | -0.477 | 1.1 | 0.123 | -1.45 | -0.302 | 2.57 | 0.961 | -0.0481 | -0.2 | 0.268 | 1.28 | 0.455
5 | COCCOC(=O)N1C(=O)[C@@]2(c3cc(C#CCNC(N)=O)ccc31)[C@H](c1ccc(O)cc1)N1[C@H](c3ccccc3)[C@H](c3ccccc3)OC(=O)[C@H]1[C@@H]2C(=O)NC[C@H](O)c1ccccc1 | 0.193 | 0.614 | 0.689 | 0.716 (inactive) | 1.05 | 0.727 | 0.222 | 1.34 | 1.52 | 0.342 | 0.83 | -0.703 | 0.952 | 0.288 | 0.0058 | 0.0026 | -0.119 | -0.287 | 1.1 | 0.834
6 | C=CC[C@@H](OC(=O)Nc1ccc(OC)cc1)c1ccc(O)c2ccccc12 | 1.43 | -0.0942 | -0.0826 | -0.806 (inactive) | 1.2 | 1.28 | 1.06 | 1.4 | 1.23 | 1.07 | 0.94 | -3.47 | 1.07 | 0.0871 | -0.738 | -0.0006 | -0.154 | -0.139 | 0.3 | 0.824
7 | CCCCCCCCCCC(O)C1C=CC2C(=O)N(Cc3ccccc3)C(=O)C2N1n1cnnc1 (stereo not given) | 0.724 | 0.897 | 0.739 | -0.47 (inactive) | -0.262 | 0.08 | -0.384 | -0.351 | -0.906 | 1.23 | 1.37 | -1.2 | -0.62 | 1.55 | 0.727 | 0.147 | 0.251 | 0.62 | 0.36 | 1.02
8 | C=C[C@@H](COC(C)=O)N(Cc1ccc([N+](=O)[O-])cc1)S(=O)(=O)c1ccc(Br)cc1 | 0.566 | 0.965 | 0.992 | -0.807 (inactive) | 0.599 | 0.283 | 0.292 | 0.352 | -0.0075 | 0.663 | -0.541 | -0.365 | 0.59 | 0.989 | 0.729 | -0.0597 | -0.0709 | 0.392 | 0.546 | 1.78
9 | CC(C)NC(=O)[C@@H]1c2ccccc2C(=O)N(Cc2ccccc2Cl)[C@H]1c1ccc(CO)cc1 | 0.284 | 0.0098 | 0.448 | 0.62 (inactive) | -0.584 | 0.0016 | -0.903 | -0.398 | -0.645 | 0.365 | 1.17 | -0.657 | -0.998 | -0.0984 | 0.29 | -0.13 | -0.0769 | 0.139 | 1.25 | -0.436
10 | CO[C@H]1O[C@H](CO)[C@@H](OC(=O)Nc2ccc3c(c2)OCO3)[C@H](OC(=O)Nc2ccccc2)[C@H]1OC(=O)Nc1ccccc1 | 1.48 | 0.132 | 0.398 | 1.89 (inactive) | 0.892 | 1.29 | -0.0701 | 0.848 | 0.295 | 0.395 | 1.5 | -3.44 | 0.0544 | 1.36 | -0.905 | -0.0519 | 0.275 | 0.909 | 1.47 | 1.74
